HCV inhibitor: qHTS Assay for Inhibitors of Hepatitis C Virus (HCV). Huh7.5.1 HCVcc-Cre infection, luciferase reporter, 44 h. Potency, µM (doses to about 41.8 µM), inactives show top-dose activity change, negative = inhibition, hits mostly inhibitors. 340,000 compounds, 3.4% hits. AID 651820, 2012; active means well fitted inhibition curve with a large enough effect; inconclusive means small, poorly fitted or top-dose-only effect, or another doubt; inactive means no such curve, though single readings can be large or run the other way; further: potency means the concentration at half of the fitted maximal effect
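Infectious HCVcc-Cre (~0.5 moi) was added to cells just after compound, with cells seeded 4 h earlier at 1,000 per well. Luciferase activity after 44 h culture reported infection; substrate was incubated 15 min at room temperature before reading.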
LASV entry inh: qHTS for Inhibitors of binding or entry into cells for Lassa Virus. Lassa virus pseudotype entry inhibition, cell reporter. Potency, µM (top dose mostly 37.9 µM), for inactives: at the top dose activity change, negative = inhibition, hits mostly inhibitors. 300,000 compounds, 1.2% hits. AID 540256, 2011; calls by dose curve; tested in HEK293 cells; further: potency means the concentration at half of the fitted maximal effect; nearly all actives have a fitted effect of over 50% in size
HCMV inh: qHTS Assay for inhibitors of the human cytomegalovirus (HCMV); HFF cells, HCMV-luciferase reporter, 72 h; stronger effect = lower value; activity change, negative = inhibition, % at 57.5 µM; 410,000 compounds, 4.5% hits; AID 1259415, 2018; in the data active means activity change below about -60%; inconclusive means no clear call, values can overlap the other calls; inactive means above about -39%
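Two-dose cell screen: HFF monolayers treated with compounds and infected with luciferase-expressing HCMV at 1 PFU/cell, 72 h at 37C, then lysed for luciferase measurement.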
FMDV inh: High Throughput Screening for Foot and Mouth Disease Virus Antivirals. AID 1159524, 2015. Potency, µM (highest dose often 57.9 µM), for the others: at the highest dose activity change, negative = inhibition, hits mostly inhibitors. 410,000 compounds, 1.2% hits. FMDV antiviral cell-based qHTS; calls by dose curve; tested in HEK293T cells; further: read-out not given here; potency means the concentration at half of the fitted maximal effect; nearly all actives have a fitted effect of over 45% in size
Marburg entry inh: qHTS for inhibitors of binding or entry into cells for Marburg Virus. Marburg virus pseudotyped entry inhibition, cell reporter. Potency, µM (highest dose often 37.8 µM), without a hit: top-dose activity change, negative = inhibition, most hits filed as inhibitors. 300,000 compounds, 1.8% hits; calls by dose curve; tested in HEK293 cells; further: potency means the concentration at half of the fitted maximal effect
* hit, by the source's call; ? = inconclusive; nt = no result given; ! = not active in a repeat; [ ] = dose if it differs, or a comment. In the library only some 7.9% were active in any assay of this set; here they are far more common. On the % scale 0 is the no-effect control and ±100 the full control effect.

SMILES | HCV inhibitor | LASV entry inh | HCMV inh | FMDV inh | Marburg entry inh
CCOC(=O)c1ccc(NC(=O)c2noc3c2CCCC3)cc1 | nt | 19.0%[46.1 µM] | 33.1 | 10.2% | nt
Cc1ccc(C(=O)Nc2ccc(N3CCCCC3)cc2)cc1 | nt | nt | 37.5 | 0.0% | nt
S=C(Nc1ccccc1)N1CCN(C(=S)c2ccccc2)CC1 | 4.2% | ? | -101.7* | -7.9% | 7.6%[46.1 µM]
COc1cc2nc(NCc3ccccc3Cl)n3nc(-c4cccnc4)nc3c2cc1OC | nt | nt | -24.3 | -10.2% | -3.5%[46.1 µM]
O=c1c(O[C@@H]2O[C@H](CO)C(O)C2O)c(-c2ccc(O)c(O)c2)oc2cc(O)cc(O)c12 (stereo partly drawn) | 17.7% | nt | nt | -16.6% | nt
NC(=O)CC(NC(=O)Cc1cccc2ccccc12)c1ccc(NCc2ccc(F)cc2)c([N+](=O)[O-])c1 (stereo not drawn) | -12.1% | nt | -4.7 | -20.5% | nt
COc1ccccc1NC(=O)Nc1nc(CC(=O)N2CCN(c3ccccc3OC)CC2)cs1 | 10µM* | ? | -11.5 | 28.2µM* | ?
COc1ccc(C2/C=C\CN(C(=O)c3ccccc3)[C@H](Cc3ccccc3)C(=O)N2Cc2ccc(F)cc2)cc1 (stereo partly drawn) | ? | nt | -63.3* | ? | nt
Oc1ccc(/C(Cc2ccc3ccccc3n2)=N\Nc2ccccc2)c(O)c1 | ? | ? | 57.9 | 13.0% | ?
CC(C)(C)OC(=O)NCCCCCNC(=O)c1nc[nH]c1C(=O)NCCCCCNC(=O)OC(C)(C)C | 10µM* | nt | -75.1* | 12.6µM* | nt
Cc1ccc(N2CC(NC(=O)c3ccco3)CC2=O)cc1C (stereo not drawn) | nt | -17.8%[46.1 µM] | -18.1 | 2.8% | nt
COc1ccccc1CNC(=O)Cn1c(=O)nc(-c2ccccc2)c2ccccc21 | nt | ? | 12.6 | 5.3% | nt
Cc1cc(Cl)c(S(=O)(=O)NCC2CCCO2)cc1OCC(=O)NC1CCCCC1 (stereo not drawn) | 12.3% | 0.2% | -93.2* | 2.9% | 2.9%
CCOC(=O)c1c(NC(=O)COC(=O)CC(NC(C)=O)c2ccccc2)sc(C(=O)NC)c1C (stereo not drawn) | 10µM* | 10.1% | 29.1 | 4.8% | -8.3%
O=C(Cn1c(-c2cccs2)cc2ccccc21)NCCCN1CCN(c2cccc(Cl)c2)CC1 | nt | -2.7%[46.1 µM] | ? | -25.0% | nt
O=C(CCl)Nc1ccccc1Sc1ccccc1 | 14.2% | ? | -11.1 | ? | ?
CN1/C(=C\C(=O)Nc2ccc(Cl)cc2)C(C)(C)c2ccccc21 | -23.7% | -19.7%[46.1 µM] | ? | 5.3% | ?
CCN1CCN(C(=O)c2cnn(-c3cccc(Cl)c3)c2C2CCN(C(=O)OC(C)(C)C)CC2)CC1 | nt | 7.08µM* | 8.0 | -13.2% | nt
CC(NC(=O)c1cc2sccc2n1Cc1ccc(F)cc1)c1ccccc1 (stereo not drawn) | nt | -19.5%[46.1 µM] | -85.5* | 0.0% | -17.7%[46.1 µM]
Cc1c(C(=O)NN)[nH]c2ccc([N+](=O)[O-])cc12 | -10.0% | -17.9% | -27.1 | -1.0% | ?
CCOc1ccc(-c2nc(CSCC(=O)N3CCN(c4cccc(OC)c4)CC3)c(C)o2)cc1 | 12.6µM* | nt | -77.5* | 20µM* | 1.9%
COC(=O)N[C@@H](c1ccc(Cl)cc1)C(C(C)=O)C(=O)OC (stereo partly drawn) | nt | nt | nt | nt | 13.5%[14.2 µM]
CCOC(=O)N1CCC(NC(=O)c2ccc3c(c2)N(C)C(=O)/C(=C/c2cccc(OC)c2)S3)CC1 | 3.16µM* | nt | -18.8 | ? | nt
CCN(CC)CCOC(=O)c1ccc(NC(=O)C(C)NC(=O)C23CC4CC(CC(C4)C2)C3)cc1 (stereo not drawn) | 25.0% | -4.1% | -63.6* | 6.9% | -13.8%
C#CCCCO/N=C1\C[C@@H](O)[C@@H](O)[C@@H]2[C@@H]3C(=O)N(c4ccc(F)cc4F)C(=O)[C@@H]3CC[C@@H]12 | nt | nt | nt | nt | -8.0%[14.2 µM]
SMILES | HCV inhibitor | LASV entry inh | HCMV inh | FMDV inh | Marburg entry inh
O=S1(=O)c2ccc(Br)cc2-n2nncc2CN1Cc1ccc(C(F)(F)F)cc1 | nt | 8.4%[46.1 µM] | nt | nt | nt
Cc1ccc(S(=O)(=O)N2CCCc3cc(NC(=O)c4c(F)cccc4F)ccc32)cc1 | 10µM* | -30.0%[46.1 µM] | -69.2*! | -8.2% | nt
CCCCS/C(=C(/C#N)C(N)=O)c1cc2c([nH]1)CCCC2 | -30.8% | -19.5% | -63.2* | -21.2% | -22.9%
CCOC(=O)N1CCC(Nc2ccc3nnc(-c4ccccc4)n3n2)CC1 | 14.1µM* | nt | 134.9 | ? | nt
C/C(Cl)=C\Cn1c(O)c(N=NC(N)=S)c2ccccc21 | -19.8% | -17.1% | -17.7 | ? | 10µM*
CNc1nc(NCc2ccc(C)cc2C)c2sccc2n1 | nt | nt | -31.2 | ? | nt
CC(C)NC(=O)[C@@H]1C[C@@H](Sc2ccccn2)CN1C1CCN(C)CC1 | nt | nt | nt | -6.1% | nt
CCOc1ccc(CCNC(=O)c2nnc(Cc3ccc(Cl)cc3Cl)o2)cc1OCC | nt | 15.7%[46.1 µM] | -3.2 | -23.0% | -8.9%[46.1 µM]
COc1ccc(C(=O)N/N=C/c2ccc(OC(=O)c3ccccc3)cc2)cc1 | 9.7% | 26.7% | 53.1 | 22.5% | 0.0%
CN1C[C@@H](O)[C@@H](O)[C@@H](O)[C@@H]1CO | nt | nt | nt | nt | 21.8%
O=C(CCCN1CCC(O)(c2cccc(C(F)(F)F)c2)CC1)c1ccc(F)cc1 | ? | ? | 65.6 | -19.8% | 11.2µM*
CN1OC[C@@H]2CN[C@H](c3ccc(-c4cc5ccccc5o4)cc3)C[C@@H]21 | nt | nt | nt | 0.355µM* | nt
CC(C)n1c(SCC(=O)N2c3ccccc3Sc3ccccc32)nc2c1c(=O)n(C)c(=O)n2C | 11.2µM* | ? | 9.4 | nt | 9.2µM*
COC(=O)c1nnn(-c2ccccc2)c1N | ? | 14.5% | 14.9 | -2.2% | ?
Cc1noc(C)c1-c1nc(CS(=O)(=O)c2ccccc2)no1 | 23.7% | 7.7% | -83.6* | 16.3% | 13.4%[46.1 µM]
Cc1cccc(N=C2NN=C(c3c(C)[nH]c4ccccc34)CS2)c1 | ? | ? | -98.9* | ? | ?
O=C(COn1nnc2ccc(S(=O)(=O)N3CCOCC3)cc21)NCCc1ccccc1 | -2.7% | 12.5% | -15.5 | -9.4% | -1.7%
CCOc1ccc2oc(-c3ccccc3)c(C(=O)N(C)C)c2c1 | ? | 3.9% | -61.6* | nt | ?
C(=C\c1ccc2ccccc2n1)/c1ccccc1 | -7.6% | nt | 36.4 | -83.7% | nt
CN(Cc1ccccc1)C(=O)CCSc1nc(-c2ccc3c(c2)OCO3)cc(C(F)(F)F)n1 | 10µM* | ? | -26.8 | -18.3% | ?
Cc1ccc(-c2cccc(CN3CCN(C4CCN(C(C)C)CC4)C(CCO)C3)c2)o1 (stereo not drawn) | 5.01µM* | nt | 11.9 | -7.8% | nt
COc1ccc(S(=O)(=O)NCc2cccnc2)cc1C(=O)NC1CCCCC1 | nt | 3.8% | 39.3 | 5.2% | -3.2%
COc1cc(C(C)=O)ccc1OCC(=O)Nc1ccc(Cl)c(S(=O)(=O)N2CCOCC2)c1 | 12.6µM* | nt | 64.6 | 20µM* | nt

Bioassay records as filed in PubChem.
